# Assay results published in PubChem BioAssay (NCI).
# About 83,000 compounds went through this panel and 20% of them were active in at least one assay; those are over-represented in the sample as a whole.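 In brief: 96-well plates, 48 h treatment, single concentration, percent growth endpoint.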 A number with no mark means an inactive call. The source made the active and inactive calls. How the source made its calls: active means growth percent below 10; inactive means the rest.
# Assays:
# Test in all cases: NCI-60 one-dose screen, 48 h (100 = growth as untreated, 0 = no growth, -100 = all killed)
# SR leukemia = settings: 10 µM
# RPMI-8226 leukemia = settings: 10 µM
# OVCAR-8 ovarian = settings: 10 µM
# OVCAR-5 ovarian = settings: 10 µM
# OVCAR-4 ovarian = settings: 10 µM
# SK-OV-3 ovarian = settings: 10 µM
# IGROV1 ovarian = settings: 10 µM
# OVCAR-3 ovarian = settings: 10 µM
# HS 578T breast = settings: 10 µM
# NCI/ADR-RES ovarian = settings: 10 µM
# T-47D breast = settings: 10 µM
# BT-549 breast = settings: 10 µM
# MDA-MB-435 melanoma = settings: 10 µM
# SW-620 colon = settings: 10 µM
# MCF7 breast = settings: 10 µM unless noted
# HCT-116 colon = settings: 10 µM
# HCC-2998 colon = settings: 10 µM
# KM12 colon = settings: 10 µM
SMILES,growth (SR leukemia) [%],growth (RPMI-8226 leukemia) [%],growth (OVCAR-8 ovarian) [%],growth (OVCAR-5 ovarian) [%],growth (OVCAR-4 ovarian),growth (SK-OV-3 ovarian) [%],growth (IGROV1 ovarian) [%],growth (OVCAR-3 ovarian),growth (HS 578T breast) [%],growth (NCI/ADR-RES ovarian) [%],growth (T-47D breast) [%],growth (BT-549 breast) [%],growth (MDA-MB-435 melanoma),growth (SW-620 colon) [%],growth (MCF7 breast),growth (HCT-116 colon),growth (HCC-2998 colon) [%],growth (KM12 colon) [%]
O=C(O)c1cccc([N+](=O)[O-])c1,97.4,120,103,120,105%,113,113,109%,110,107,109,108,111%,111,99.2%,102%,102,105
Cc1ccc(CCCC(=O)O)c(C)c1,96.7,97.8,97.4,94.5,97.6%,97.7,108,108%,108,107,95.2,101,100%,99.7,105%,103%,118,107
CN(C)/N=C/c1ccccc1O,97.9,113,91.3,89.9,100%,105,102,110%,99.7,115,98.6,97.5,107%,100,106%,94.6%,117,107
CCCCC(=O)c1ccc(OC)cc1,92.2,99.8,97,90.5,116%,111,101,114%,95.2,105,110,102,98.7%,101,97.6%,101%,116,104
C=CCNC(=O)c1ccc(OC)cc1,110,92.4,107,103,134%,116,96.2,121%,221,101,103,106,109%,126,95.2%,105%,93.3,122
CN(C)c1ccc(CNC(C(=O)c2ccccc2)c2ccccc2)cc1 (configuration not stated),90.8,94.4,95.9,110,99.1%,103,98.2,114%,46.1,101,98.9,98,107%,101,107%,50.8%,106,98.6
CCCC1(c2ccccc2)NC(=O)NC1=O (configuration not stated),126,101,111,103,104%,99.7,128,108%,113,109,106,106,113%,111,98.6%,99.3%,100,110
NC(=S)NN=C1CCCC1,88,72.6,68.8,115,74.4%,110,93.4,47.6%,95.5,42.9,40.8,107,103%,72.8,21.7%,8.81% (active),97.7,101
O=C1Cc2ccccc2C(=O)O1,79.3,93.4,102,106,112%,114,114,127%,107,114,108,101,107%,105,102%,98.2%,112,115
CC1(O)CCCCC1O (configuration not stated),103,98.6,105,103,107%,101,90.9,120%,102,105,98.4,94,117%,104,106%,101%,104,115
Cc1ccc(C(O)C2CC2)cc1 (configuration not stated),91.7,99.3,94.1,94,105%,106,96.8,106%,104,107,97.4,107,103%,100,104%,107%,113,107
Cc1cccc([N+](=O)[O-])c1Cl,117,103,99.6,96.4,109%,107,112,106%,98.1,92.8,103,100,91.4%,100,105%,108%,86.1,104
CC(C)CCCC(=O)O,89.4,105,114,100,96.8%,108,104,114%,103,109,104,108,105%,100,96%,107%,103,102
COc1ccc(OC)c(/C=C2\CCc3ccccc3C2=O)c1,31.6,35.7,65.4,72.9,70.9%,53,50.9,9.47% (active),45.4,17.8,56.3,44.3,-37.9% (active),17.4,12.1%,19.3%,73.9,22.8
C/C(=N\NC(=O)c1ccccc1N)c1ccccc1O,35.3,52.1,18.2,52.2,6.68% (active),58.3,36.3,12.4%,97.8,26.7,25.2,72.2,57.8%,31.6,5.19% (active),7.72% (active),67.5,46.3
O=S(=O)(O)CC(O)CN1CCN(CCO)CC1 (configuration not stated),92.4,96.3,98.8,117,114%,95.3,124,108%,104,99.7,108,99.3,113%,105,96%,101%,89.4,107
CC(C)=CC(=O)OC(=O)C=C(C)C,94.7,109,99.7,104,119%,96.8,106,101%,120,117,105,105,107%,110,94.7%,109%,117,102
NC(=O)c1ccc(N=C(N)N=C(N)N)cc1,97.4,107,98.8,97.8,98.2%,100,102,105%,99.6,105,95.7,108,85%,104,92.7%,105%,97.7,99.3
O=C(O)CSCSCC(=O)O,97.1,97.3,101,101,99.6%,93.6,107,104%,114,109,95.4,101,99.6%,105,99.6%,106%,109,109
